Only some compounds are listed: those with a hit (about 17% of all), similar ones and a draw of the others.
TGFb inhibitor = qHTS for Inhibitors of TGF-b; HepG2 CAGA-GFP TGF-b/SMAD3 reporter, GFP fluorescence, 18 h; TGF-beta stimulated, 500 pg/mL final; Potency, µM (titrated, usually from 46.1 µM), for the others: at the top dose activity, negative = inhibition, actives largely listed as inhibitors; 410,000 tested, 1.2% active; AID 588855, 2011; further: on the % scale 0 is the no-effect control and ±100 the full control effect; nearly all actives have a fitted effect of over 65% in size
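HEPG2 CAGA-GFP cells (1000/well, DMEM with 1% FBS) were pre-incubated 2 h at 37 degrees C, given compound by pin tool, then stimulated with TGF-beta at 500 pg/mL final for 18 h before per-cell GFP fluorescence imaging.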
HT1080 IDH1KD tx = qHTS for induction of synthetic lethality in tumor cells producing 2HG: qHTS for the HT-1080-IDH1KD cell line; 360,000 tested, 2% active; Potency, µM (top dose mostly 46.1 µM), for inactives: top-dose activity, negative = toxicity, usual class: cytotoxic; HT-1080 IDH1 knockdown viability, ATP luminescence, 48 h; AID 686971, 2013;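 further: 0% = DMSO wells and -100% = cell-free medium wells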
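IDH1KD HT-1080 cells, 750/well, RPMI + 5% FBS; compound pinned after 2 h settling; 48 h, 37 °C; CellTiter-Glo luminescence; % activity normalised to DMSO and no-cell wells; curves fitted, classed by r2 and efficacy.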
HepG2 tox-1 = qHTS for Inhibitors of TGF-b: Cytotox Counterscreen; HepG2 CAGA-GFP viability, ATP luminescence, 18 h; Potency, µM (highest dose often 46.1 µM), without a hit: at the highest dose activity change, negative = cytotoxicity, most hits filed as cytotoxic; 410,000 tested, 0.76% active; AID 588856, 2011
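HepG2 CAGA-GFP cells (1000/well, DMEM with 1% FBS) received compound, then TGF-beta at 500 pg/mL final, and were incubated 18 hours at 37 degrees C. Viability was read by CellTiter-Glo luminescence. Media-only wells were set as complete cell-killing and DMSO as no toxicity.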
DT40 TDP1 CPT = qHTS for Inhibitors of human tyrosyl-DNA phosphodiesterase 1 (TDP1): qHTS in cells in presence of CPT; Potency, µM (highest dose often 46.2 µM), for the others: at the top dose activity change, negative = growth inhibition, most hits filed as inhibitors; chicken DT40 Tdp1-/-;hTDP1 cells + 20 nM CPT, ATP luminescence, 48 h; 420,000 tested, 12% active; further: on the % scale 0 is the no-effect control and ±100 the full control effect; nearly all actives have a fitted effect of over 55% in size
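Chicken DT40 Tdp1-/- cells stably complemented with human TDP1 were seeded at 400 cells/well in medium containing 20 nM camptothecin, exposed to pin-transferred compounds, and grown at 37 °C for at least 48 hr. Viability was read as ATP luminescence.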
HT1080-NT tox = qHTS for induction of synthetic lethality in tumor cells producing 2HG: qHTS for the HT-1080-NT fibrosarcoma cell line; HT-1080-NT fibrosarcoma viability, CellTiter-Glo ATP luminescence, 48 h; AID 686970, 2013; 360,000 tested, 1.6% active; Potency, µM (top dose mostly 46.1 µM), for the others: top-dose activity, negative = less viability, usual class: cytotoxic;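 further: NT is the 2HG producing partner of a matched IDH1 knockdown line; 0% = DMSO-treated cells and -100% = media-only wells without cells; nearly all actives have a fitted effect of over 55% in size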
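Viability by CellTiter-Glo luminescence after 48 h compound exposure at 37C of HT-1080-NT cells (750/well, RPMI, 5% FBS). % activity scaled between DMSO wells and medium-only wells, then curve-fitted and categorized by curve class.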
DT40 TDP1 no CPT = qHTS for Inhibitors of human tyrosyl-DNA phosphodiesterase 1 (TDP1): qHTS in cells in absence of CPT; DT40 Tdp1-/- hTDP1 cells, no CPT, ATP luminescence, 48 h; Potency, µM (titrated, usually from 46.2 µM), for the others: at the highest dose activity change, negative = growth inhibition, hits mostly inhibitors; 420,000 tested, 15% active; further: on the % scale 0 is the no-effect control and ±100 the full control effect; nearly all actives have a fitted effect of over 55% in size
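Compound effects on proliferation are scored in DT40 Tdp1-/-;hTDP1 cells in the absence of CPT. ATP levels (CellTiter-Glo luminescence) are recorded after a ≥48 hr, 37 °C incubation.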
TGFb confirm = qHTS for Inhibitors of TGF-b: Confirmation of Cherry Picks; shares compounds with TGFb inhibitor; HepG2 CAGA-GFP TGF-b reporter, GFP fluorescence, 18 h; cells stimulated with TGF-beta, 500 pg/mL; Potency, µM (highest dose often 46.1 µM), inactives show at the highest dose activity, negative = inhibition, most hits filed as inhibitors; 1,600 tested, 63% active; AID 720534, 2013; further: on the % scale 0 is the no-effect control and ±100 the full control effect; nearly all actives have a fitted effect of over 65% in size
HepG2 tox-2 = qHTS for Inhibitors of TGF-b: Cytotox Counterscreen for Cherry Picks; shares compounds with TGFb inhibitor; HepG2 CAGA-GFP viability, ATP luminescence, 18 h; cells stimulated with TGF-beta, 500 pg/mL; Potency, µM (doses to about 46.1 µM), without a hit: at the top dose activity, negative = cytotoxicity, most hits filed as inhibitors; 1,600 tested, 27% active; AID 720535, 2013; further: on the % scale 0 is the no-effect control and ±100 the full control effect; nearly all actives have a fitted effect of over 70% in size
TGFb CCL64 inh = qHTS for Inhibitors of TGF-b: CCL64 Cells Orthogonal Assay for Cherry Picks; shares compounds with TGFb inhibitor; CCL64 CAGA-GFP reporter, TGF-b stimulated, GFP fluorescence, 18 h; Potency, µM (doses to about 46.1 µM), inactives show at the top dose activity, negative = inhibition, most hits filed as inhibitors; 1,600 tested, 41% active; further: nearly all actives have a fitted effect of over 65% in size
COP TGFb inh = qHTS for Inhibitors of TGF-b: Hit Validation in HepG2 Cells using COP promoter | Potency, µM (doses to about 46.1 µM), for the others: top-dose activity, negative = inhibition, hits mostly inhibitors | HepG2 COP-GFP TGF-b reporter, GFP fluorescence, 18 h; cells stimulated by added recombinant TGF-beta | 1,600 tested, 3% active | AID 720537, 2013 | shares compounds with TGFb inhibitor; further: nearly all actives have a fitted effect of over 70% in size
* hit, by the source's call; ? = inconclusive; · = no result shown. The call rests on the fitted dose curve; in most records, active means well fitted curve in the direction sought with a large enough effect; inconclusive means small, poorly fitted or top-dose-only effect, or another doubt; inactive means no such curve, though single readings can be large; an effect the other way counts as inactive or inconclusive. Potency means the concentration at half of the fitted maximal effect.

SMILES | TGFb inhibitor | HT1080 IDH1KD tx | HepG2 tox-1 | DT40 TDP1 CPT | HT1080-NT tox | DT40 TDP1 no CPT | TGFb confirm | HepG2 tox-2 | TGFb CCL64 inh | COP TGFb inh
CSCCC(c1nnnn1C1CCCC1)N1CCN(C/C=C/c2ccccc2)CC1 (stereo unspecified) | ? | -8% | 1% | ? | -9% | ? | · | · | · | ·
Nc1ncc(Br)cc1S(=O)(=O)Nc1cc(C(F)(F)F)cc(C(F)(F)F)c1 | 5.6µM* | 3.7µM* | -51% | ? | 18µM* | 18µM* | 6.5µM* | 12µM* | ? | 35%
COc1ccc([C@H]2CC(=O)C=C(/C=C/c3ccccc3)C2)cc1OC | 13µM* | -1% | -6% | 18µM* | -17% | ? | ? | -19% | ? | 14%
CCCCn1nnnc1C(c1cccc2ccccc12)N1CCN(C/C=C/c2ccccc2)CC1 (stereo unspecified) | 11µM* | ? | -6% | ? | ? | 21µM* | ? | ? | ? | 56%
COc1ccc(C(CNC(=O)c2cccc(S(=O)(=O)Nc3ccc(F)cc3)c2)N(C)C)cc1 (stereo unspecified) | 1% | -10% | -31% | ? | -9% | ? | · | · | · | ·
COc1ccccc1CNC(=O)C(=O)NCC(c1ccco1)S(=O)(=O)c1ccc(C)cc1 (stereo unspecified) | -5% | · | -2% | ? | · | ? | · | · | · | ·
COc1ccccc1NC(=S)NC(=O)c1ccc(Cn2cc(Br)cn2)cc1 | -10% | ? | -18% | -15% | -26% | ? | · | · | · | ·
CC(C)(C)c1ccc(/C=C2\SC(=O)N(CCNC(=O)c3cccc(S(=O)(=O)N4CCOCC4)c3)C2=O)cc1 | 13µM* | -24% | -19% | 8.2µM* | -3% | 23µM* | 7.3µM* | ? | ? | 18%

Screening results from PubChem.
